A selection: hits, their analogues and other compounds. The true share with any hit is near 4.1%.
RecA splice inh – Mtb RecA intein splicing inhibition | AID 2221 | P9WHJ3 | inhibition, % (concentration not given with the values) | 290,000 tested, 0.75% active | cell-free RecA intein splicing, fluorescence; in the data active = inhibition above about 30%
Target sequence (P9WHJ3 whole entry, looked up, canonical isoform): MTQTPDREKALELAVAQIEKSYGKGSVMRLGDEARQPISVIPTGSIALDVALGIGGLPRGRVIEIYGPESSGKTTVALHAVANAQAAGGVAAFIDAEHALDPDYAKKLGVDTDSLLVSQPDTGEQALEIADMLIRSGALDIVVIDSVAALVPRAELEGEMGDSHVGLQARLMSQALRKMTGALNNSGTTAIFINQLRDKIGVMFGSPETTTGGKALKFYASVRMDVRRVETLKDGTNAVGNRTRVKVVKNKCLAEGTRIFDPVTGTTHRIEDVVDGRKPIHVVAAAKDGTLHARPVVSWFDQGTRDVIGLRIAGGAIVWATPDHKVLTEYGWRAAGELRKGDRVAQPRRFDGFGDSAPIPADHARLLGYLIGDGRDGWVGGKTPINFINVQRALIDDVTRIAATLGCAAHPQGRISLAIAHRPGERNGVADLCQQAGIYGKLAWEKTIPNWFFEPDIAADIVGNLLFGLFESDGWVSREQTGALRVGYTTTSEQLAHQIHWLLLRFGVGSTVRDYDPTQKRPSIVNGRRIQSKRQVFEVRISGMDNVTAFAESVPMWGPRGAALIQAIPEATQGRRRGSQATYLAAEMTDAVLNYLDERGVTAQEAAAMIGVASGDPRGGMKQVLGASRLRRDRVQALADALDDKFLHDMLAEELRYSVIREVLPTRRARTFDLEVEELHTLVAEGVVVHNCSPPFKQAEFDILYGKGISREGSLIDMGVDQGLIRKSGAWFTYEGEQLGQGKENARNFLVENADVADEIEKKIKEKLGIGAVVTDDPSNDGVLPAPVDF
Rv3671c inh – Rv3671c (M. tuberculosis) protease inhibition; inhibition, % at 5.96 µM; 320,000 tested, 0.048% active; in the data active = inhibition above about 38%;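 also: extracellular domain of Rv3671c used as enzyme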
GDH-TPI inh – inhibits GDH-TPI coupling enzymes, artifact for Mtb FBA screen. inhibition, % at 4.8 µM. AID 588335. GDH-TPI coupled enzyme counterscreen, NADH absorbance. 360,000 tested, 1.2% active; in the data active = inhibition above about 30%
Mtb FBA inh – Mtb fructose-bisphosphate aldolase inhibition; P9WQA3; purified M. tuberculosis FBA, fluorescence read-out; inhibition, % at 1 µM; 360,000 tested, 2.3% active; in the data active = inhibition above about 27%
UGM FP inh – Mtb UDP-galactopyranose mutase inhibition | P9WIQ1 | purified UGM, fluorescence polarization probe displacement | inhibition, % at 10 µM | 320,000 tested, 0.06% active; in the data active = inhibition above about 10%, passing the limit was not always enough
BH1578 lux ind – induces V. cholerae light production without autoinducers | V. cholerae BH1578 lux reporter, luminescence, 6 h | activation, % at 18.7 µM | 350,000 tested, 0.16% active | AID 588436; in the data active = activation mostly above about 9.7%, no sharp cut-off
Hits are given with their value; n = inactive; x = no result given; + = active, no number.

SMILES	RecA splice inh	Rv3671c inh	GDH-TPI inh	Mtb FBA inh	UGM FP inh	BH1578 lux ind
Cc1ccc(/C=N/NC(=O)c2ccc(Br)o2)s1	n	n	31	n	n	n
CC(O)Cc1nsc(NC(=O)c2ccc(Br)o2)n1 (centres undefined)	n	n	42	n	n	n
COc1ccc(NC(=O)C2Cc3c(-c4ccc(NC(C)=O)cc4)ccnc3O2)cn1 (centres undefined)	x	x	n	n	x	n
CC1CCCN(Cc2c(O)ccc3c4c(c(=O)oc23)CCCC4)C1 (centres undefined)	n	n	n	x	n	n
O=C1c2ccccc2NC(c2ccccn2)N1c1ccc(Cl)cc1 (centres undefined)	n	n	n	n	n	n
CCOc1ccc(/C=C/C(=O)N2CCOCC2)cc1OC	n	n	32.2	n	n	n
O=c1oc2cc(O)ccc2c2c1CCCC2	n	n	n	+	n	x
Cc1cc(N2CCN(C)CC2)nc2ccc(NC(=S)NC3CC3)cc12	n	n	34.8	n	n	n
CCN(CC)CCNC(=O)c1ccc(NC(=O)/C=C/c2cc(OC)c(OC)c(OC)c2)cc1	n	n	36	n	n	n
N/C(Cc1cccc2ccccc12)=N\OC(=O)c1cccs1	33.0	n	x	x	n	n
Cc1ccc(NC(=O)c2cc(NC(=O)/C=C\C(=O)O)ccc2N2CCCCC2)cc1	48	n	n	n	n	n
COc1ccc(Br)c(Cn2c(C)c(C(=O)NCc3ccccc3C(F)(F)F)sc2=O)c1	x	x	n	n	x	n
O=C(NCCc1c[nH]c2ccccc12)C1CCN(S(=O)(=O)c2ccc(F)cc2)CC1	n	n	n	n	n	n
CS(=O)(=O)Nc1cccc(C2=NN(C(=O)c3ccco3)C(c3cccs3)C2)c1 (centres undefined)	n	n	n	n	n	n
CCc1[nH]nc2c1C(C(C)C)C(C#N)=C(N)O2 (centres undefined)	n	n	n	n	n	x
COc1ccc(N(CC(=O)N/N=C/c2ccc(-c3ccc([N+](=O)[O-])cc3)o2)S(=O)(=O)c2ccc(C)cc2)cc1	n	n	n	n	14	n
CCOP(=O)(OCC)c1nc(/C=C/c2ccccc2)oc1NCc1ccc(OC)cc1	n	n	n	+	n	n
COc1ccc(CNC(=O)CC[C@H]2O[C@@H](n3ccc(=O)[nH]c3=O)[C@H](O)[C@@H]2O)cc1	x	x	x	n	x	x
Cn1cc(/C=C(\NC(=O)c2ccccc2Cl)C(=O)NCCN2CCOCC2)c2ccccc21	n	n	n	n	n	n
S=c1[nH]c(-c2ccccc2)cn1/N=C/c1ccccc1Br	n	n	n	n	n	n
O=c1c2ccccc2oc2cc(NCCCN3CCOCC3)ccc12	n	n	n	+	n	n
O=C(COc1ccc2ccc(=O)oc2c1)Nc1ccc(CCO)cc1	n	n	n	n	n	n
CC(=O)C1=CCC(c2ccc(Cl)c(Cl)c2)N(S(=O)(=O)c2ccc(C)cc2)C1 (centres undefined)	x	x	x	n	x	x
Cn1cc(C(=O)N/N=C/c2cccs2)c2ccccc21	n	n	42.7	n	n	n
CCN(CC(=O)Nc1cc(Cl)ccc1C)C(=O)c1ccc(=O)n(Cc2ccccc2)n1	n	n	n	n	n	n
SMILES	RecA splice inh	Rv3671c inh	GDH-TPI inh	Mtb FBA inh	UGM FP inh	BH1578 lux ind
CNc1cncc(-c2cccnc2)n1	x	x	n	+	x	n
Cn1c(=O)c2cc(NC(=O)NCCc3ccccc3)ccc2n1Cc1ccccc1	x	x	n	127.2	x	n
Cc1ccc(-c2nc3cc(N)ccc3o2)cc1	n	n	n	n	n	n
CC(C)OCCCn1c(=NC(=O)c2cccs2)c(C#N)cc2c(=O)n3ccccc3nc21	n	n	n	+	n	n
CCC(CC)CN1CCC(CN2C(=O)C(=O)NC[C@@H]2CC(C)C)CC1	x	x	x	n	x	x
COc1ccc(-c2nc(C#N)c(NCC3CCCO3)o2)cc1 (centres undefined)	x	n	n	177.2	n	n
CC(C)Cn1cc(C(=O)N2CCN(c3ccccn3)CC2)c2c3ccccc3n(C)c2c1=O	n	n	n	n	n	n
O=C(Oc1ccc2c3c(c(=O)oc2c1)CCCC3)c1ccco1	n	n	n	99	n	n
CCN(CC)S(=O)(=O)c1ccc(N=N/C(C(C)=O)=C(/C)O)cc1	n	n	40	n	n	n
Cc1ccc(C(=O)NCC2CCCO2)cc1S(=O)(=O)N1CCCCC1 (centres undefined)	n	n	n	n	n	n
Cc1ccc(N=Nc2c(N)[nH]n3c(=O)cc(-c4ccccc4)nc23)cc1	n	n	n	n	n	32
CCCCn1c(N)c(N(CCC(C)C)C(=O)CSc2nncn2-c2ccccc2)c(=O)[nH]c1=O	x	n	n	n	x	n
Cc1cccc(C)c1NC(=O)CCCn1nc(C)c2c(C)n(-c3ccccc3)nc2c1=O	n	n	n	n	n	n
Cc1onc(-c2ccccc2)c1C(=O)N1CCCC(C)(C(=O)NS(=O)(=O)C2CC2)C1 (centres undefined)	x	x	n	n	x	n
CCOc1ccc(NC(=O)Cc2ccc(S(=O)(=O)N3CCCCC3)cc2)cc1OCC	x	n	n	n	n	n
Cc1ccn2c(C(=O)N/N=C\c3ccccc3[N+](=O)[O-])c(C)nc2c1	n	n	44.4	n	n	n
CCOCCCn1c(=NC(=O)c2ccco2)c(C(=O)OCC)cc2c(=O)n3cccc(C)c3nc21	n	n	n	+	n	n
COCCNC(=O)Cn1cc(C=C2C(=O)NC(=O)NC2=O)c2ccccc21	n	n	n	n	41.8	n
CCCNC(=O)/C(C#N)=C1\N=C(NC(=O)c2ccco2)c2ccccc21	n	n	35	n	n	n
NS(=O)(=O)c1ccc(-c2ccc(/C=N/NC(=O)c3ccc([N+](=O)[O-])cc3)o2)cc1	n	n	62	n	n	n
Cc1nn(CC(=O)NCc2cccnc2)c(C)c1[N+](=O)[O-]	n	n	n	n	n	n
Cc1ccccc1/C=C1\OC(=O)c2ccccc21	n	n	n	n	n	n
CCOc1c(C)cnc2c1c(=O)n(Cc1ccccc1Cl)c(=O)n2C	n	n	n	n	n	n
Cc1ccc(/C=N/n2cc(-c3ccccc3)[nH]c2=S)s1	n	n	n	n	n	n
Cc1ccc(Cc2ccc(C(=O)NNC(N)=S)o2)cc1	n	n	n	n	n	n
CC(Oc1ccc2c(c1)oc(=O)c1ccccc12)C(=O)NCCN1CCOCC1 (centres undefined)	n	n	n	60	n	n
Cc1cc(C)n2nc(-c3ccccc3)cc2n1	n	n	n	n	n	n
CCSc1nnc(NC(=O)c2ccc(C)o2)s1	n	n	31.8	n	n	n
COc1cc(/C=N/NC(=O)C(=O)NCc2ccco2)ccc1O	n	n	32.2	n	n	n
Cc1nn(C)c(C)c1/C=C(\C#N)S(=O)(=O)c1ccc(F)cc1	x	x	32.7	n	x	n

High-throughput results (PubChem BioAssay)
